Assays:
HCC1937 = assay: relative cell viability, compound alone, vs DMSO (fraction of DMSO control); higher = less growth inhibition; conditions: 72 h
MDA-MB-231 = assay: as above; conditions: 72 h
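Further: viability read out with the CCK-8 kit in 96-well plates, screening a set of 303 compounds acting on lipid metabolism targets.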

Row | Structure (SMILES) | relative cell viability (HCC1937) | relative cell viability (MDA-MB-231)
1 | COc1ccc(C(=O)/C=C/c2ccccc2)cc1 [4'-Methoxychalcone] | 0.73 | 0.889
2 | O=C(O)c1cc2c(Cl)c(N3CCN(S(=O)(=O)c4c(Cl)cccc4Cl)CC3)ccc2o1 [Vonafexor] | 1.16 | 1.16
3 | COC(=O)/C=C/c1cccc(N(Cc2ccc(-c3ccc(N(C)C)cc3)cc2)C(=O)C2CCCCC2)c1 [Fexaramine] | 0.805 | 0.924
4 | CC(=O)Nc1nc(C)c(S(=O)(=O)Nc2ccc(C(O)(C(F)(F)F)C(F)(F)F)cc2)s1 | 1.29 | 1.24
5 | C=CCc1ccc(O)c(-c2cc(CC=C)ccc2O)c1 [Magnolol] | 1 | 0.968
6 | COc1ccc(C2(CNC(=O)c3ccc(NC(=O)c4ccco4)cc3)CCOCC2)cc1 | 0.84 | 0.873
7 | CCN(CC)Cc1ccc(C(=O)N(CCc2ccccc2OC)[C@@H]2CCNC2)cc1 | 1.45 | 0.979
8 | C[C@H](CCOc1cccc(CC(=O)O)c1)N(Cc1cccc(C(F)(F)F)c1Cl)CC(c1ccccc1)c1ccccc1 [RGX-104 free Acid] | 0.613 | 0.863
9 | C[C@H](CCOc1cccc(CC(=O)O)c1)N(Cc1cccc(C(F)(F)F)c1Cl)CC(c1ccccc1)c1ccccc1 | 0.632 | 0.841
10 | O=C(CCCCCCCC(=O)NCCO)NCCO [Adelmidrol] | 1.16 | 1.04
11 | COc1c(/C=C/C(=O)c2ccc(O)cc2)ccc(O)c1CC=C(C)C | 1.06 | 0.885
12 | CC(C)OC(=O)C(C)(C)Oc1ccc(C(=O)c2ccc(Cl)cc2)cc1 [Fenofibrate] | 1.16 | 0.955
13 | CCCCCCCCCCC#CC#CCCCCCCCCC(=O)O [10,12-Tricosadiynoic acid] | 0.712 | 0.911
14 | COc1ccc2[nH]cc(CCNC(C)=O)c2c1 [Melatonine] | 0.76 | 0.783
15 | CCCc1cc(-c2nc(-c3ccc(C)cc3)cs2)ccn1 [Fatostatin] | 0.733 | 0.745
16 | O=C(CC(C(=O)O)c1c[nH]c2ccccc12)c1ccc(F)cc1F (stereo unspecified) [Mitochonic acid 5] | 1.26 | 1.19
17 | Cc1c2c(=O)n(-c3ccccc3Cl)[nH]c2cc(=O)n1Cc1ccccn1 | 0.973 | 1.07
18 | CCC(C)(Oc1ccc(C2(c3ccc(OC(C)(CC)C(=O)O)cc3)CCCCC2)cc1)C(=O)O (stereo unspecified) [Clinofibrate] | 0.901 | 0.846
19 | O=C(O)c1c[nH]c2cc(Cl)c(-c3ccc(C4(O)CCC4)cc3)cc12 | 0.958 | 0.914
20 | CC[C@H](C)C(=O)O[C@H]1C[C@H](O)C=C2C=C[C@H](C)[C@H](CC[C@@H](O)C[C@@H](O)CC(=O)O)[C@H]21 [Pravastatin sodium] | 0.918 | 0.964
21 | C[C@]12C=CC(=O)N[C@@H]1CC[C@@H]1[C@@H]2CC[C@]2(C)[C@@H](C(=O)Nc3cc(C(F)(F)F)ccc3C(F)(F)F)CC[C@@H]12 [Dutasteride] | 0.798 | 0.777
22 | COc1ccc([C@@H]2OC[C@H]3[C@@H]2CO[C@@H]3c2ccc(O[C@@H]3O[C@H](CO)[C@@H](O)[C@H](O)[C@H]3O)c(OC)c2)cc1OC [Forsythin] | 1.22 | 1.06
23 | CC1=C[C@]2(O)O[C@@]3(CC2=C(C)C)[C@@H](C)CC[C@@H]13 [Curcumenol] | 0.868 | 0.863
24 | Cc1nc(Nc2cnn(C3CCNCC3)c2)nc2c1N(C)C(=O)c1cc3ccccc3cc1N2C | 0.354 | 0.49

Row | Structure (SMILES) | relative cell viability (HCC1937) | relative cell viability (MDA-MB-231)
25 | CC(C)C1=CC2=CC[C@@H]3[C@](C)(CCC[C@@]3(C)C(=O)O)[C@H]2CC1 [Abietic Acid] | 1.02 | 1.07
26 | O=C(Nc1ccc(C(O)(C(F)(F)F)C(F)(F)F)cc1)c1ccccc1Cl | 1.05 | 1.01
27 | O=C(Nc1ccccc1)c1cc([N+](=O)[O-])ccc1Cl | 1.08 | 1.03
28 | COCCNC(=O)Nc1ccc2nc(-c3cccs3)c(-c3cccs3)nc2c1 [Ac-CoA Synthase Inhibitor1] | 0.959 | 0.91
29 | COc1ccc(-n2c(SCCCN3C(=O)c4cccc5cccc(c45)C3=O)nnc2-c2ccncc2)cc1 | 0.661 | 0.877
30 | COC(=O)c1sccc1S(=O)(=O)Nc1ccc(Nc2ccccc2)cc1OC | 0.795 | 0.871
31 | Cc1c(C)c2c(c(C)c1O)CCC(C)(COc1ccc(CC3SC(=O)NC3=O)cc1)O2 (stereo unspecified) [Troglitazone] | 0.718 | 0.984
32 | NC(N)=N/N=C/c1cccc(Cl)c1Cl [Raphin1 acetate] | 1.01 | 0.822
33 | CCCCCCCCCCCCCCOc1ccc(C(=O)O)o1 | 1.07 | 1
34 | O=C(CN1CCN(C(=O)c2ccco2)CC1)Nc1cc(C(F)(F)F)ccc1Cl | 0.767 | 0.892
35 | CC(C)=CCC(O)C1=CC(=O)c2c(O)ccc(O)c2C1=O (single isomer, unassigned; (+)) [(+)-Shikonin] | 0.2 | 0.529
36 | CCOC(=O)N1c2ccc(C(F)(F)F)cc2[C@@H](N(Cc2cc(C(F)(F)F)cc(C(F)(F)F)c2)C(=O)OC)C[C@H]1CC [Torcetrapib] | 0.745 | 0.781
37 | O=C(O)c1cccnc1Nc1cccc(C(F)(F)F)c1 [Niflumic acid] | 1.09 | 0.89
38 | NC(=O)c1ncn([C@@H]2O[C@H](CO)[C@@H](O)[C@H]2O)c1N [AICAR (Acadesine)] | 0.804 | 0.892
39 | O=C(Nc1cccnc1)N1CCC(Cc2cccc(Oc3ccc(C(F)(F)F)cn3)c2)CC1 | 1.14 | 1.01
40 | Cc1c(C(=O)NN2CCCCC2)nn(-c2ccc(Cl)cc2Cl)c1-c1ccc(Cl)cc1 [Rimonabant] | 0.936 | 0.817
41 | Cn1c2cc([S+](C)[O-])sc2c2cnn(Cc3cccc(N)c3)c(=O)c21 (stereo unspecified) | 0.688 | 0.96
42 | CCCCCCCCCCCCC/C=C/[C@@H](O)[C@@H](N)CO | 0.331 | 0.792
43 | O=C(Nc1cccnn1)N1CCC(=Cc2cccc(Oc3ccc(C(F)(F)F)cn3)c2)CC1 | 1.15 | 0.987
44 | CCCCCCCCCCCC1=C(O)C(=O)C=C(O)C1=O [Embelin] | 1.08 | 0.983
45 | CC(C)c1cc(C(C)C)c(CC(=O)NS(=O)(=O)Oc2c(C(C)C)cccc2C(C)C)c(C(C)C)c1 [Avasimibe] | 0.707 | 0.832
46 | C=C1C[C@]2(O)O[C@@]3(CC2=C(C)C)[C@@H](C)CC[C@@H]13 [Isocurcumenol] | 0.933 | 0.92
47 | C=C(C)[C@@H]1CC[C@]2(C)CC[C@]3(C)[C@H](CC[C@@H]4[C@@]5(C)CCC(=O)C(C)(C)[C@@H]5CC[C@]43C)[C@@H]12 | 1.04 | 1.08
48 | Cc1c(C(=O)Nc2ccc(CO)cc2)nnn1Cc1ccc(Cl)c(Cl)c1 | 0.975 | 0.95
